This is part of a sample that, as a whole, favours compounds with a hit. Of some 79,000 tested, about 15% had one in any assay. Cut-off read from the data, not from the text of the source: active = growth inhibition above about 70%; inactive = the rest.
Key:
[1] = NCI Yeast Anticancer Drug Screen. Data for the rad50 strain (AID 155);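 note: 0% = growth of vehicle-only cultures of the same strain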; settings: S. cerevisiae rad50 strain growth inhibition; at 50.0 µM; stronger effect = higher value
How it was run: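 Inhibition values express reduced yeast growth in compound-treated cultures relative to vehicle-treated controls.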

[2] = NCI Yeast Anticancer Drug Screen. Data for the mec2-1 strain (AID 157); settings: S. cerevisiae mec2-1 strain, at 50.0 µM, stronger effect = higher value
How it was run: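 Yeast mec2-1 mutant treated with compound. Readout: growth inhibition vs vehicle controls.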

[3] = NCI Yeast Anticancer Drug Screen. Data for the sgs1 mgt1 strain (AID 161);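 note: 0% = growth of cultures given vehicle only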; settings: S. cerevisiae sgs1 mgt1 strain, at 50.0 µM, stronger effect = higher value
How it was run: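 Mutant yeast exposed to compound; growth scored against vehicle-only wells.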

[4] = NCI Yeast Anticancer Drug Screen. Data for the cln2 rad14 strain (AID 165);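 note: 0% = growth equal to vehicle treated cultures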; settings: S. cerevisiae cln2 rad14 strain, at 50.0 µM, stronger effect = higher value
How it was run: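 cln2 rad14 yeast strain; compound exposure; growth inhibition read vs vehicle controls.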

[5] = NCI Yeast Anticancer Drug Screen. Data for the bub3 strain (AID 167); settings: S. cerevisiae bub3 mutant strain, at 50.0 µM, stronger effect = higher value
How it was run: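 Steps: expose the mutant yeast strain to compound; grow alongside vehicle-treated cultures; measure growth; express inhibition against the vehicle cultures.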

[6] = NCI Yeast Anticancer Drug Screen. Data for the mlh1 rad18 strain (AID 175); settings: S. cerevisiae mlh1 rad18 strain growth inhibition; at 50.0 µM; stronger effect = higher value
How it was run: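 Yeast w/ defined DNA-repair lesions; compound exposure; growth vs vehicle controls → % inhibition.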

Measured: growth inhibition

COC(=O)C(CCC1(C)OCCO1)=[N+]=[N-]
inactive: [1] -7.05% | [2] 0.95% | [3] -15.1% | [4] 2.85% | [5] -19.1% | [6] -16%

CC(=O)Nc1ccc2c(c1)CCCC2
inactive: [1] 5.75% | [2] -4.45% | [3] -0.8% | [4] -71.6% | [5] -2.95% | [6] -16.4%

NC(=O)C(CCCCNc1c(C(=O)O)cc([N+](=O)[O-])cc1[N+](=O)[O-])NC(=O)c1ccccc1 (stereo not drawn)
inactive: [1] 14.4% | [2] -6.05% | [3] -19.1% | [4] -7.95% | [5] -2% | [6] 28.8%

From PubChem BioAssay (NCI)
